# Test results as given in PubChem BioAssay (EPA / NIEHS).
# Where “and” joins values, the source holds several entries; their conditions need not be identical. Identical values can stand only once. A structure can be active in one record and inactive in another. Calls of active or inactive are those of the source. How the source made its calls: active means hit-call score of the fitted dose curve at least 0.9, where 1 is the maximum; inactive means score below 0.9.
# Assay: ATG_RORE_CIS: Attagene CIS-FACTORIAL HepG2 Assay for human RAR-related Orphan Receptor Element (RORE) (AID 2282959)
# Conditions: HepG2 Attagene cis-factorial RORE reporter, mRNA; actives raise or lower the signal
# Description: ATG_CIS is a cell-based, multiplexed-readout assay that uses HepG2, a human liver cell line, with measurements taken at 24 hours after chemical dosing in a 24-well plate.ATG_RORE_CIS is one of 52 assay component(s) measured or calculated from the ATG_CIS assay. It is designed to make measurements of mRNA induction, a form of inducible reporter, as detected with fluorescence intensity signals by Reverse transcription polymerase chain reaction (RT-PCR) and Capillary electrophoresis technology.Data from the assay component ATG_RORE_CIS was analyzed into 1 assay endpoint. This assay endpoint, ATG_RORE_CIS, was analyzed with bidirectional fitting relative to DMSO as the negative control and baseline of activity. Using a type of inducible reporter, measures of mRNA for gain or loss-of-signal activity can be used to understand the reporter gene at the transcription factor-level as they relate to the gene RORA and RORB and RORC. Furthermore, this assay endpoint can be referred to as a primary readout, because this assay has produced multiple assay endpoints where this one serves a reporter gene function. To generalize the intended target to other relatable targets, this assay endpoint is annotated to the nuclear receptor intended target family, where the subfamily is orphan.
# Human liver HepG2 cells are transiently transfected with multiple reporter transcription units (MRTUs) in 6-well plates using FuGene 6 reagent (Roche; 3 ml FuGene/1 mg DNA). The MRTU constructs are regulated by a cis-regulating element (promoter). […] A major difference between the CIS and TRANS system is that in CIS activities of endogenous TFs are measured, whereas the TRANS assay evaluates changes in activities of exogenous, chimeric NR-Gal4 proteins. […] At the end of 24 hour incubation, total RNA was isolated using TriZol reagent (Invitrogen). The isolated RNA is then reverse-transcribed using oligo(dT) primer and Mo-MLV reverse transcriptase (Invitrogen) with DNAse I (Ambion) treatment for 30 min. The one-tenth of the produced cDNA was amplified by PCR using Taq DNA polymerase (Invitrogen) and two reporter sequence-specific primers. The PCR products were fluorescently labeled by primer extension with 6-arboxyfluorescein (6-FAM) 5'-labeled reporter sequence-specific primer (2 min at 95 C, 20 s at 68 C and 10 min at 72 C) and these products were digested with 5U of HpaI (New England Biolabs) for 2h at 37 C. The fragments were purified using Qiaquick PCR columns (Qiagen), analyzed on an ABI 3130xL genetic analyzer (Applied Biosystems) with peak positions identified by using a set of X-rhodamine (ROX)-labeled MapMarker1000 molecular weight standards (BioVentures). The raw capillary electrophoresis data was processed using Attagraph software (Attagene).
Compound,AC50,outcome
CC1COCc2cc3c(cc21)C(C)(C)C(C)C3(C)C (stereo not given),164 µM (active),–
Cc1[nH]nc2c1N=C(c1ccccc1Cl)c1cc([N+](=O)[O-])ccc1N2,–,inactive
O=C(F)C(F)(F)C(F)(F)C(F)(F)C(F)F,–,inactive
CN(CCO)S(=O)(=O)C(F)(F)C(F)(F)C(F)(F)C(F)(F)C(F)(F)C(F)(F)C(F)(F)C(F)(F)F,–,inactive
O=C(O)C(F)(F)OC(F)(F)C(F)(F)OC(F)(F)C(F)(F)OC(F)(F)C(F)(F)C(F)(F)C(F)(F)F,45.4 µM (active) and 21.6 µM (active),–
O=C(CC(=O)C(F)(F)C(F)(F)C(F)(F)F)c1cccs1,15.6 µM (active),inactive
CC[N+](CC)(CC)Cc1ccccc1,–,inactive
O=C(c1cc(O)c(O)c(O)c1)c1ccc(O)c(O)c1O,–,inactive
CC(C)(C)c1ccc(CCC=O)cc1,–,inactive
O=CC(F)(F)C(F)(F)C(F)(F)C(F)F,–,inactive
Oc1c(Cl)cc(Cl)cc1Sc1cc(Cl)cc(Cl)c1O,2.56 µM (active),–
NNC(=O)CCCCC(=O)NN,–,inactive
CCCCC(CC)C(=O)O (stereo not given),–,inactive
CCCC=O,–,inactive
O=CC(F)(F)C(F)(F)C(F)(F)F,–,inactive
NC(C(F)(F)F)C(F)(F)F,–,inactive
CC1CCC(CO)CC1 (stereo not given),–,inactive
FC(F)(F)C1(F)C(F)(F)C(F)(F)C(F)(F)C(F)(C(F)(F)F)C1(F)F (stereo not given),–,inactive
COCN(COC)c1nc(N(COC)COC)nc(N(COC)COC)n1,–,inactive

Compound,AC50,outcome
CCC(C)c1ccccc1O (stereo not given),–,inactive
CCC(=O)O,–,inactive
FC1(F)C=CC(F)(F)C1(F)F,–,inactive
CC(C)CCOCCC(C)C,–,inactive
CCCCCCCCCCCCCCC,–,inactive
CCO[Si](CCC1CCC2OC2C1)(OCC)OCC (stereo not given),–,inactive
O=C(O)CCC(F)(F)C(F)(F)C(F)(F)C(F)(F)C(F)(F)C(F)(F)F,–,inactive
Nc1ccn([C@@H]2O[C@H](CO)[C@@H](O)C2O)c(=O)n1 (stereo not given in full),–,inactive
OCC(CO)(CBr)CBr,–,inactive
OCC(F)(F)C(F)(F)C(F)(F)C(F)(F)C(F)(F)C(F)(F)C(F)(F)C(F)(F)C(F)(F)C(F)(F)C(F)(F)F,–,inactive
COC(=O)C(F)(F)C(F)(F)C(F)(F)F,–,inactive
FC(F)=C(F)C(F)(F)C(F)(F)C(F)(F)C(F)F,–,inactive
Nc1cc(Cl)c(-c2cc(Cl)c(N)cc2Cl)cc1Cl,–,inactive
CCCCCCCCCCCCCCCCCC[N+](C)(C)Cc1ccccc1,–,inactive
O=C(O)CCC(F)(F)C(F)(F)C(F)(F)C(F)(F)C(F)(F)F,–,inactive
CCc1ccccc1O,–,inactive
Cc1ccccc1OCC(=O)O,–,inactive
O=C1OC2(c3ccccc31)c1cc(I)c(O)c(I)c1Oc1c2cc(I)c(O)c1I,34.5 µM (active) and 28.1 µM (active),inactive
O=C1OC(=O)c2cc(-c3ccc4c(c3)C(=O)OC4=O)ccc21,–,inactive
